Laboratory results reported in PubChem BioAssay AID504594 (Broad Institute, 2011).
Screen size: about 2,000 compounds; fewer than 10 were called active. Not all results are given here. Unmarked numbers belong to inactive results.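 How the source made its calls: active means growth inhibition of at least 75% in every replicate, which also brings the mean inhibition to 75% or more; inconclusive means mean inhibition 75% or more but some replicate under 75%; inactive means the rest.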

Assay: reduced viability of yeast carrying PfHsp90 – S. cerevisiae, BacTiter-Glo luminescence, antimalarial PfHsp90 inhibitor project, primary screen (AID 504594);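 further: 0% = DMSO neutral control wells and 100% = 20 µM radicicol control wells; higher value means stronger growth inhibition because the sign is flipped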
Conditions: S. cerevisiae expressing PfHsp90, BacTiter-Glo growth, 48 h; at 9.4 µM; active compounds read high

Compared with `CCc1cc2c(C)cc(=O)oc2cc1OC(=O)C1CCCN1C(=O)OC(C)(C)C` (configuration not stated), `C#CCOc1ccc2c(C)cc(=O)oc2c1` is lower in growth inhibition: 5.63% for the first, -0.459% for the second.

Going from `COc1ccc2cc(C(=O)Nc3ccc(S(N)(=O)=O)cc3)sc(=O)c2c1OC` to `CC(=O)Nc1ccc(OS(=O)(=O)c2c(C)cc(C)cc2C)cc1`, the growth inhibition rises from 5.36% to 10.9%.

First: CC(C)(C)NCC(O)COc1ccccc1C(=O)CCc1ccccc1 (configuration not stated)
Second: O=C(O)c1ccccc1OCCOc1ccccc1
The growth inhibition of the first is lower: -4.71% for the first, 3.6% for the second.

Going from `Cn1c(=O)[nH]c2nnc(-c3ccc(Cl)c(Cl)c3)nc2c1=O` to `Cn1nc(-c2ccccn2)nc2c(=O)n(C)c(=O)nc1-2`, the growth inhibition falls from 1.34% to -12.4%.

First: N/C(Cc1ccc(Cl)cc1Cl)=N\OC(=O)c1ccc(Br)o1
Second: O=C(c1ccc(Cl)cc1)C1CCCN(Cc2ccc(Oc3ncccn3)cc2)C1 (configuration not stated)
The growth inhibition of the first is higher: 30.5% for the first, -7.65% for the second.

Compared with `Cc1cccc(Oc2coc3cc(OC(=O)c4cncc(Br)c4)ccc3c2=O)c1`, `COc1ccc2[nH]c3c(c2c1)CCn1c-3nc2ccccc2c1=O` is higher in growth inhibition: -0.933% for the first, 0.118% for the second.

First: COC(=O)[C@@H](N)CS
Second: COc1ccc(C(=O)O)cc1F
The growth inhibition of the first is higher: -1.65% for the first, -4.03% for the second.

Going from `O=Cc1ccc(N2CCCCC2)cc1` to `CC(=O)N1CCN(c2ccc(NC(=O)/C=C/c3ccccc3)cc2)CC1`, the growth inhibition rises from -3.18% to 10.6%.

Going from `COc1cccc(CC(=O)NCC2COc3ccccc3O2)c1OC` (configuration not stated) to `O=C(Cc1ccccc1[N+](=O)[O-])NCc1ccncc1`, the growth inhibition rises from 12.9% to 15%.

Going from `O=C(NCc1ccco1)/C(=C\C=C\c1ccccc1)NC(=O)c1ccccc1Br` to `O=Cc1ccccc1Oc1ccccc1`, the growth inhibition rises from -0.463% to -0.351%.

First: CC(=O)OCC(OC(C)=O)C(OC(C)=O)C(OC(C)=O)C(=O)Nc1cccc(C)c1 (configuration not stated)
Second: CC(C)CC(=O)NC(NC(=O)CC(C)C)c1cccc([N+](=O)[O-])c1
The growth inhibition of the first is lower: -0.0548% for the first, 2.96% for the second.

First: Cc1ccccc1-c1nn(-c2ccc(F)cc2F)cc1CNCCN(C)C
Second: CC(=O)Oc1ccc(C2OC(=O)c3ccccc3N2C(C)=O)cc1 (configuration not stated)
The growth inhibition of the first is lower: -12.6% for the first, -6.47% for the second.

Going from `CC(C)Cc1ccc(C(C)C(=O)Nc2ccc(O)cc2)cc1` (configuration not stated) to `Cc1ccc(C(=O)Nc2ccc(O)cc2C(=O)O)cc1C`, the growth inhibition rises from -4.11% to 4.07%.

Going from `CC(=O)N1CCn2c3c(c4cc(C)ccc42)CCCC31` (configuration not stated) to `O=CNC1CCCc2c1[nH]c1ccc(Cl)cc21` (configuration not stated), the growth inhibition rises from -11.1% to -7.59%.

Compared with `Fc1cccc(Cc2noc(CN3CCN(c4cnccn4)CC3)n2)c1`, `CCN1CCN(C(=S)c2ccc(OC)cc2)CC1` is higher in growth inhibition: -2% for the first, -1.26% for the second.

First: CCOc1ccc(C(=O)C(C)=O)c(OCC)c1
Second: Cc1ccc(OCCCCn2ccnc2C)c(C)c1
The growth inhibition of the first is higher: 10.5% for the first, -3.77% for the second.

First: Cc1ccc2nc3c(cc(C(=O)NCC4CCCO4)c(=N)n3CCCOC(C)C)c(=O)n2c1 (configuration not stated)
Second: COc1ccc(CCN2C(=O)CSC2c2ccc(OC)c(OC)c2)cc1OC (configuration not stated)
The growth inhibition of the first is higher: 4.47% for the first, 2.57% for the second.

First: CC(=O)NC(NC(=S)N1CCCCCC1)C(Cl)(Cl)Cl (configuration not stated)
Second: O=C1C(=O)N2C(=C1C(=O)N1CCCCCC1)c1ccccc1CC21CCCC1
The growth inhibition of the first is higher: -2.52% for the first, -4.5% for the second.

First: C[N+]1(C2CCC3CCCC2C3O)CCCCC1 (configuration not stated)
Second: C[N+]12CCCCC1C(COC(=O)c1ccc3c(c1)OCO3)CCC2 (configuration not stated)
The growth inhibition of the first is lower: -8.1% for the first, 1.34% for the second.

Going from `O=C(O)CCCCCN=C1CCc2ccccc2N1` to `CC1CCN(C(=O)Oc2ccccc2)CC1`, the growth inhibition rises from 0.535% to 5.73%.

First: O[C@H]1COC2C1OC[C@@H]2O (some centres not stated)
Second: Cc1ccc(C2CC(c3cccs3)=NN2C(=O)c2ccco2)o1 (configuration not stated)
The growth inhibition of the first is lower: -2.02% for the first, 6.03% for the second.

First: Oc1ccc(COCc2ccccc2)c2cccnc12
Second: COc1ccc(C(=O)[C@H]2[C@H]3C(=O)N(c4ccccc4)C(=O)[C@H]3C3C=CC=NN32)cc1 (some centres not stated)
The growth inhibition of the first is lower: -6.18% for the first, 15.9% for the second.

With `CC(C)N(C(=O)Cc1ccccc1[N+](=O)[O-])C(C)C` the growth inhibition was 4.35%.

In the case of `Cn1nc(-c2ccc(Cl)cc2)nc2c(=O)n(C)c(=O)nc1-2`, the growth inhibition is reported as 104% (active).
In the case of `O=[N+]([O-])c1ccc(O)c2ncccc12`, the growth inhibition is reported as 93.7% (active).
